IMPase inh – qHTS Assay for Identifying the Cell-Membrane Permeable IMPase Inhibitors; Inositol monophosphatase 1 (Rattus norvegicus), P97697; CHO-M1 cells, IP1 accumulation, HTRF TR-FRET ratio; inhibition (IP1 accumulation), % at 46.1 µM; 120,000 tested, under 10 active; AID 901, 2007; active = well fitted curve in the direction sought with a large enough effect in the signal ratio, not every such curve was filed as active; inconclusive = small, poorly fitted or top-dose-only effect, or a change in a side signal; inactive = no such curve, though single readings can be large or run the other way; the % refers to the signal ratio;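 note: cells stimulated with carbachol in lithium chloride buffer; higher means more IMPase inhibition seen as more IP1 and lower FRET ratio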
Target sequence (P97697 whole entry, looked up): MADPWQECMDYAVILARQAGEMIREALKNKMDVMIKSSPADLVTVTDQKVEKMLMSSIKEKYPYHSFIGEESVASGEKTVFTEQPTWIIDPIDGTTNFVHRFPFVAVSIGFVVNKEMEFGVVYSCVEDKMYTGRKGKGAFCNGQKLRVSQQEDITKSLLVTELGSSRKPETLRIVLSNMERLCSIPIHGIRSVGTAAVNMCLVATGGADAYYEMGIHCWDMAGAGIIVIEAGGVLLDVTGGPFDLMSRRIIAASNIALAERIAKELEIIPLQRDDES
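CHO-M1, 2000 cells/well, cultured 16–30 h; cpd up to 46 uM; carbachol (50 uM solution, stimulation buffer w/ 50 mM LiCl, pH 7.4), 30 min 37C; IP-One TR-FRET, 10 min RT; Ex 320/Em 665, 620; Hill-fit AC50.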
IMPase Li cell – qHTS Assay for Identifying the Cell-Membrane Permeable IMPase Inhibitors: Potentiation with Lithium | CHO-M1 cells, IP1 TR-FRET (IP-One), carbachol + lithium | Potency, µM (series often up to 59.4 µM), usual class: inhibitors | 210,000 tested, 0.35% active | AID 1457, 2008;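 note: IP1 builds up when IMPase is blocked and the TR-FRET signal falls; nearly all actives have a fitted effect of over 50% in size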
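CHO cells stably expressing M1 receptor (2000/well) were cultured 16–30 h, then exposed to compounds with a small lithium addition for 30 min at 37C. IP1 was measured by TR-FRET competition; AC50 from Hill fits.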
HTT aggregate – qHTS Multiplex Assay to Identify Dual Action Probes in a Cell Model of Huntington: Aggregate Formation (GFP) | PC12 HttQ103-GFP aggregates, Acumen cytometry, 40 h | Potency, µM (highest dose often 46.1 µM), actives largely listed as inhibitors | 220,000 tested, 1.1% active | AID 1688, 2009; note: nearly all actives have a fitted effect of over 60% in size
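Multiplexed with ATP-based cell death, this channel scores GFP aggregates in PC12 cells expressing inducible HTTex1-Q103-GFP. Induction used 100 nM tebufenozide; compounds were tested in concentration series.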
HTT ATP protect – qHTS Multiplex Assay to Identify Dual Action Probes in a Cell Model of Huntington: Cytoprotection (ATP) | PC12 HTT-Q103 induced, cytoprotection, ATP luminescence, 40 h | Potency, µM (doses to about 56.4 µM), most hits filed as activators | 230,000 tested, 0.14% active | AID 1471, 2008; note: nearly all actives have a fitted effect of over 45% in size
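ATP quantification (ATPlite) reports survival of PC12 cells in which tebufenozide, 100 nM final, switches on Htt exon 1 with 103 glutamines linked to GFP; compounds are titrated.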
ALDH1A1 block – qHTS Assay for Inhibitors of Aldehyde Dehydrogenase 1 (ALDH1A1); 220,000 tested, 7.3% active; Purified ALDH1A1, NADH fluorescence, propionaldehyde substrate; AID 1030, 2008; Aldehyde dehydrogenase 1A1 (Homo sapiens), P00352; Potency, µM (highest dose often 75.3 µM), most hits filed as inhibitors; active = well fitted inhibition curve with a large enough effect, not every such curve was filed as active; inconclusive = small, poorly fitted or top-dose-only effect, or another doubt; inactive = no such curve, though single readings can be large or run the other way
Target sequence (P00352 whole entry, looked up): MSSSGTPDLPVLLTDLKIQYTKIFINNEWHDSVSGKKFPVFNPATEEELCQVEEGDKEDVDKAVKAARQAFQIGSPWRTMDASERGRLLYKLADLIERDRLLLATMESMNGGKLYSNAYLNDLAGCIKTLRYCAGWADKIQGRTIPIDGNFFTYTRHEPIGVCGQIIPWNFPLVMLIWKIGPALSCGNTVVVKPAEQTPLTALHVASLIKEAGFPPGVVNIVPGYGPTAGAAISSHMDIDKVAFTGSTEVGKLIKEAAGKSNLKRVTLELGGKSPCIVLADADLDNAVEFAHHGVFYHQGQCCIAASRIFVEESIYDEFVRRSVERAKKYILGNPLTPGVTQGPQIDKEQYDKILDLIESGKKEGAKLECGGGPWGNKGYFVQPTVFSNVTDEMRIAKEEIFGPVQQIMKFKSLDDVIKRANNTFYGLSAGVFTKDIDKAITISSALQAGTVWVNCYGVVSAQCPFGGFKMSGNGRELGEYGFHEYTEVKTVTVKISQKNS
HPGD block – qHTS Assay for Inhibitors of HPGD (15-Hydroxyprostaglandin Dehydrogenase). 15-hydroxyprostaglandin dehydrogenase [NAD(+)] (Homo sapiens), P15428. purified HPGD, NADH fluorescence kinetic, PGE2 substrate. Potency, µM, hits mostly inhibitors. 150,000 tested, 4.3% active. AID 894, 2007; active = well fitted inhibition curve with a large enough effect, not every such curve was filed as active; inconclusive = small, poorly fitted or top-dose-only effect, or another doubt; inactive = no such curve, though single readings can be large or run the other way
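20 nM HPGD preincubated 15 min at room temperature with compound in 50 mM Tris-HCl pH 8, 0.01% Tween 20. Started with 1 mM NAD+ and 30 uM prostaglandin E2; NADH fluorescence (360/450 nm) read 5 times over 30-s intervals, last minus first.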
Large screens that a line does not name were inactive. Rows were chosen to be rich in hits. Some 9.4% of all compounds tested hit in one or more screens of this group. Unless noted, calls come from the whole dose curve; as a rule, active = well fitted curve in the direction sought with a large enough effect; inconclusive = small, poorly fitted or top-dose-only effect, or another doubt; inactive = no such curve, though single readings can be large; an effect the other way counts as inactive or inconclusive.

O=C(CCCCCn1c(=O)[nH]c2ccsc2c1=O)N1CCCCC1	HPGD block 14µM
Cc1cccc(N2CCN(Cc3cn(C)nc3-c3ccccc3F)CC2)n1	none (no result: IMPase inh, HPGD block)
Oc1ccc(C(=S)N2CCN(Cc3ccccc3)CC2)cc1	none (no result: IMPase inh, IMPase Li cell, ALDH1A1 block, HPGD block)
O=C(NCc1cccs1)c1ccccc1[N+](=O)[O-]	HTT aggregate inconclusive, HPGD block 13µM (no result: IMPase inh)
O=C(NCc1cccs1)C1CCCCC1	HPGD block 14.1µM
CN(C)C(=O)c1ccc(NC(=O)c2cccnc2)cc1	HPGD block 32µM
Cc1ccc(Cn2nnc3c(=O)n(Cc4cccc(C)c4)cnc32)cc1	HPGD block 5µM
CCN(c1ccccc1)S(=O)(=O)c1ccc(NC(=S)NC(=O)c2cccs2)cc1	HTT aggregate inconclusive, ALDH1A1 block 6.3µM
COc1cccc(OCCCn2c(-c3ccc(Cl)cc3)nc3ccccc3c2=O)c1	none (no result: IMPase Li cell, HTT aggregate, HTT ATP protect, ALDH1A1 block, HPGD block)
O=C(CN(C1CC1)S(=O)(=O)c1ccc(S(=O)(=O)N2CCCCCC2)cc1)Nc1ccccc1	none
COCCOC(=O)C1=C(C)N(c2ccccc2)C(=O)NC1c1cccc([N+](=O)[O-])c1 (configuration not stated)	HTT aggregate inconclusive, ALDH1A1 block inconclusive
O=C(O)CN1CCCCC1	none (no result: IMPase inh, HPGD block)
CCC(=O)Nc1cc(Cl)ccc1N1CCN(C(=O)CC)CC1	none
O=C(CSc1nc2nc3c(cc2c(=O)n1-c1ccccc1)CCCC3)Nc1cccc2ccccc12	ALDH1A1 block 7.94µM
Cc1ccccc1CNC(=O)Nc1cccs1	ALDH1A1 block inconclusive
COc1ccc(-n2c(Cn3nnc4ccccc43)n[nH]c2=S)cc1	none (no result: IMPase inh, HTT ATP protect)
O=C(C(=S)N1CCOCC1)c1c[nH]c2ccccc12	ALDH1A1 block 3.2µM (no result: IMPase inh, HPGD block)
O=C(CCc1nc(-c2ccccc2)no1)NCC1CCCO1 (configuration not stated)	ALDH1A1 block inconclusive, HPGD block 25µM
Cc1ccc(S(=O)(=O)Cc2ccc(C(=O)N3CCN(c4cc(C)ccc4C)CC3)o2)cc1	none
Cc1ccc(-n2nnnc2SCCNS(=O)(=O)c2ccccc2)cc1C	ALDH1A1 block 5µM
OCC1CCCN(c2ncnc3scc(-c4ccccc4)c23)C1 (configuration not stated)	HTT aggregate inconclusive (no result: IMPase inh, HPGD block)
O=[N+]([O-])c1ccc(Oc2ccc(F)cc2)c2ccncc12	HTT aggregate 10µM
N#CCC(=O)NN=C1CCCCCCCCCCC1	ALDH1A1 block 3.2µM
C#C[C@@]1(O)CC[C@@H]2[C@H]3CCC4=C/C(=N\O)CC[C@H]4[C@@H]3CC[C@]21CC	none (no result: IMPase inh, IMPase Li cell, ALDH1A1 block, HPGD block)
Cn1c(=O)c2c(nc(/C=C\c3cccc(Cl)c3)n2C)n(C)c1=O	none (no result: IMPase Li cell, HTT aggregate, ALDH1A1 block, HPGD block)
COc1ccc(NC(=O)C(=O)N2N=C3CCCCC3C2(O)C(F)(F)F)cc1 (configuration not stated)	ALDH1A1 block 2.8µM (no result: IMPase inh, HPGD block)
Cc1c(Cl)cccc1NC(=O)c1cc(-c2ccc(O)cc2)on1	none (no result: IMPase inh, IMPase Li cell, HTT aggregate, ALDH1A1 block, HPGD block)
Nc1cccc2cc(S(=O)(=O)Nc3ccc(C(=O)O)cc3)ccc12	none (no result: IMPase inh, HTT aggregate)
O=C(CCNc1cccc(Cl)c1)c1cccs1	ALDH1A1 block 1.3µM
Cc1cccc(NC(=S)N2CCN(Cc3ccccc3)CC2)c1C	ALDH1A1 block inconclusive (no result: IMPase Li cell, HPGD block)
O=S(=O)(NCC(c1cccnc1)N1CCN(c2ccccc2)CC1)c1cccs1 (configuration not stated)	ALDH1A1 block 2.5µM
Cc1ccc(S(=O)(=O)OCCc2ccccc2)cc1	none (no result: IMPase inh, HTT aggregate)
Cc1c(Nc2cc(N3CCCCCC3)c3nonc3c2[N+](=O)[O-])c(=O)n(-c2ccccc2)n1C	HPGD block 11µM
COc1ccc(-c2nc(-c3ccccc3)c(-c3ccc(F)cc3)[nH]2)c(OC)c1C	none (no result: IMPase Li cell, HTT aggregate, HTT ATP protect, ALDH1A1 block, HPGD block)
O=C(CN1CCOCC1)c1c[nH]c2ccccc12	none
COc1cnc(-c2ccccn2)nc1Sc1ccc(Cl)cc1	none
CCCNc1nc2c(c(=O)n(C)c(=O)n2C)n1Cc1ccc(F)cc1	HTT aggregate inconclusive
COC1=CC(C)C2CC3OC(=O)CC4C(C)=C(OC)C(=O)C([C@]2(C)C1=O)[C@]34C (some centres not stated)	none (no result: IMPase inh, HTT aggregate, HTT ATP protect)
CN1CCN(c2nc(-c3ccccc3)ncc2S(=O)(=O)c2ccccc2)CC1	ALDH1A1 block 14.1µM (no result: IMPase inh, HPGD block)
NNS(=O)(=O)c1cc(C(=O)O)cc(C(=O)O)c1	none (no result: IMPase inh, HTT aggregate)
Cc1ccc(C)c(N2CCN(C(=O)c3ccc(CS(=O)(=O)c4ccccc4C)o3)CC2)c1	HTT aggregate 28µM, ALDH1A1 block inconclusive
COc1ccc(Nc2c3c(c(C#N)c4nc5ccccc5n24)CCC3)cc1	ALDH1A1 block inconclusive, HPGD block 1.3µM
C=C(C)CSC1=C(C#N)C(c2ccccc2)CC(=O)N1 (configuration not stated)	ALDH1A1 block 6.3µM, HPGD block 25µM (no result: IMPase inh, IMPase Li cell, HTT aggregate, HTT ATP protect)
O=c1[nH]c(-[n+]2ccccc2)c(/C=N/NC([S-])=Nc2ccccc2)s1	ALDH1A1 block 20µM (no result: IMPase inh, IMPase Li cell, HPGD block)
Cc1cccc2cc(C#N)c(SCC#N)nc12	IMPase Li cell 14µM (no result: IMPase inh, HTT ATP protect, HPGD block)
CCN(CC)c1ccc(/C=C2\CCC(/C=C(\C#N)C(=O)Nc3ccccc3F)=C2N2CCOCC2)cc1	HTT aggregate inconclusive, ALDH1A1 block inconclusive, HPGD block 11µM
COCCCN1C(=O)/C(=C/c2ccc(CNS(=O)(=O)c3ccccc3)o2)C(C(=O)OC)=C1C	ALDH1A1 block 35µM (no result: IMPase inh, HPGD block)
CCSC1=C(C#N)C(c2ccccc2OC)CC(=O)N1 (configuration not stated)	ALDH1A1 block inconclusive

From PubChem BioAssay
